Reference: ChEMBL document CHEMBL3988442, “University of Dundee, Small-Polar-MMV Screening Library” (2021)
About 13,000 (27%) of roughly 48,000 compounds showed an effect of 50% or more. This is one part of the list.

System: Wolbachia pipientis
Experiment: Anti-Wolbachia Cell-Based Screen
Assay type: functional
Parameters: scale not given: in the data most compounds retested in dose-response had high values
Details: 5 µM

Structure (SMILES)	Percent Effect [%]
CN(C)CCNc1cc(-c2ccc[nH]c2=O)c2cc[nH]c2n1	6.813
CC(C)(N)c1cn([C@@H]2c3ccccc3C3(CCNCC3)[C@H]2O)nn1	-37.53
O=C(CCNc1ncccn1)NCCc1ccc(Cl)s1	4.707
COCC(C)N(C)C(=O)c1nc(S(C)(=O)=O)n2ccccc12 (configuration not stated)	-2.923
CCC(C)(N)c1nc(=O)c(C(C)C)c(C)[nH]1.Cl (configuration not stated)	-21.29
CN1C[C@H](O)[C@]2(CCN(Cc3ccc(OC(F)(F)F)cc3)C2)S1(=O)=O	118.4
O=C(CCc1cscn1)N1CCCC(c2ccn[nH]2)C1 (configuration not stated)	-4.951
Cc1ccc2nc(C(=O)N3CCNC(=O)C3c3cccc(F)c3)cn2c1 (configuration not stated)	-1.772
COCCCN1CC2(CCCN(c3ncnc4[nH]ccc34)C2)CCC1=O (configuration not stated)	0.6665
O=C(NC1CCCC1)C1CCN(c2cc(-n3ccnc3)ncn2)CC1	-4.5
CCc1noc(CN(C)CCC(=O)Nc2ccc(Cl)cc2)n1	-6.397
CCc1ccccc1NC(=O)NCc1nnc(SC)n1C	130.1
O=C(CNC(=O)N(Cc1ccoc1)C1CCCCC1)N1CCCC1	-3.863
CCOCc1ncn2c1CN(S(=O)(=O)c1cccc(C)c1)CC2	-2.947
CCCC(C#N)NC(=O)CCCOc1cccc(C(C)=O)c1 (configuration not stated)	17.87
c1ccc(-n2cc(CNC3CCc4ncnn4C3)cn2)cc1 (configuration not stated)	107.7
COc1cc(C(=O)NS(=O)(=O)c2cccc(C#N)c2)cc(OC)c1C	111.6
CCN(CC(F)(F)F)C(=O)C1CCCN(Cc2ccno2)C1 (configuration not stated)	-5.798
CNC1CCCN(Cc2noc(C3CC3)n2)C1.Cl (configuration not stated)	-6.036
O=c1c2cccc(F)c2ncn1CCN1CCOCC1	0.8234
CC1CN(C)c2ccccc2CN1C(=O)c1ccoc1 (configuration not stated)	-34.7
CCc1[nH]c2c(CNC(=O)C3CNC(=O)C3)cc(C)cc2c1C (configuration not stated)	-7.809
CC(C)CC(O)C1CCN(Cc2ccc(N(C)C)nc2)CC1 (configuration not stated)	7.143

Structure (SMILES)	Percent Effect [%]
COc1ncccc1C(=O)NCC1Cc2ccccc2O1 (configuration not stated)	13.43
CC(C)c1cc(C(=O)N2CCc3ccccc3C2C(=O)O)n(C)n1 (configuration not stated)	5.563
CCN(CC1CCCO1)C(=O)Nc1cc(C(N)=O)ccc1OC (configuration not stated)	103.2
CCNc1ccnc(NC2CCN(S(C)(=O)=O)CC2)n1	1.929
Cc1ccc2oc(CN3CCn4nc(CCC(=O)O)cc4C3)c(C)c2c1	5.001
O=C1OCCCN1Cc1nc(-c2ccc(N3CCCCC3)cc2)no1	-4.946
Cn1ccnc1COc1ccc(COC(=O)C2CCCO2)cc1 (configuration not stated)	0.9583
Cc1ccn(Cc2nc(C(C)OCC(C)C)no2)c(=O)c1 (configuration not stated)	12.04
COCC1CN(C(=O)c2cccn2C)Cc2cnn(C)c21 (configuration not stated)	3.786
CC(C)c1cc(NC(=O)CN2CCCC(Cn3cncn3)C2)on1 (configuration not stated)	3.767
COc1cc(CNCc2ccco2)ccc1OCCO.Cl	-24.56
O=C(O)C(F)(F)F.O=C(O)[C@]12CCCN(Cc3ccco3)C[C@H]1CN(c1ncccn1)C2	0.3269
Cc1cnc(C(=O)NCC2Cc3ccccc3O2)cn1 (configuration not stated)	-10.72
COc1ccccc1CN1CC(O)CN(S(=O)(=O)C(C)C)CC1=O (configuration not stated)	100.2
COCC(=O)N1CCC2(C1)c1ccccc1S(=O)(=O)N2C (configuration not stated)	99.03
CC(C)Cn1cncc1CNC1CCCNC1 (configuration not stated)	2.5
CS(=O)(=O)NC[C@@H]1OC[C@H]2CN(C(=O)c3cnccn3)CC[C@H]21	-5.14
COc1ccc(CNC(=O)C2=NN(c3ccc(C)cc3)C(=O)CN2)cc1	-36.41
CO[C@H]1COCCN(C(=O)c2ccno2)C1	-14.2
CC(C)NC(=O)C1CCC2(CCN(Cc3cnn(C)c3)CC2)C1.O=C(O)C(F)(F)F (configuration not stated)	-6.614
CS(=O)(=O)N1C[C@@H]2CC[C@H](C1)N(Cc1ccc3nsnc3c1)C2	5.437
CC[C@H]1COCCN1C(=O)c1cnc(C(C)C)nc1C	-0.1974
O=C(CNC(=O)c1c(F)cccc1Cl)Nc1ccc(F)cn1	-31.04

Structure (SMILES)	Percent Effect [%]
Cc1nc(CN2CCC3(CC2)C(=O)N(C)CCN3C)cs1.O=C(O)C(F)(F)F.O=C(O)C(F)(F)F.O=C(O)C(F)(F)F	99.41
CSc1nsc(NC(=O)N2CCc3ccccc3C2)n1	111
COCc1cc(N(CC(F)F)C2CC2)n2ncnc2n1	-15.21
CN(CCc1cn[nH]c1)Cc1nc(Cc2cccc(F)c2)no1	-20.63
CC(C)c1ccc(NC2CCCN(Cc3ccncc3)C2)cc1 (configuration not stated)	-12.89
Cl.Fc1cccc(CN2CCC(c3cc4ncccc4cn3)CC2)c1F	64.82
CCN1CC[C@@]2(C(=O)N3CCOCC3)CCN(S(=O)(=O)CC)CC[C@@H]12.O=C(O)C(F)(F)F	-35.9
Cn1nc(CNc2ncccn2)c2c1CN(c1cnccn1)CC2	89.69
O=C(CCc1ccc(-n2cnnn2)cc1)Nc1ccncc1	118.2
Cc1cccc(-c2noc([C@@H]3C[C@@H](O)CN3Cc3ccc(CO)o3)n2)c1	5.801
O=c1cc(-c2ccncc2)nc(-c2ccc(CN3CC[C@H](O)C3)cc2)[nH]1	9.166
COCC(=O)N1CCCC(C(=O)NCc2cc(CC(C)C)on2)C1 (configuration not stated)	3.91
Cc1cc(N2CCC3(CCC(=O)N(CC4CC4)C3)CC2)ncn1	3.21
O=C1O[C@@H]2CN(Cc3cccc(F)c3)C[C@@H]2N1CCCN1CCOCC1	11.87
CCCc1[nH]n(C)c(=N)c1-c1ccc2c(c1)OCO2	-1.578
COCC1CN(S(=O)(=O)c2ccccc2)Cc2ncnn2C1 (configuration not stated)	2.623
CCS(=O)(=O)N1CCC2(CC1)CN(CC1CCOC1)c1ccccc12.O=C(O)C(F)(F)F (configuration not stated)	101.7
CN(CC(=O)Nc1cccnc1)C1CCCN(c2cccnn2)C1 (configuration not stated)	85.32
CC(C)(C)n1ncc2c(=O)[nH]c(N3CCC4(CCCCC4)C3)nc21	-1.553
COCc1cc(O)nc(C2CCCN(Cc3cccc(Cl)c3Cl)C2)n1 (configuration not stated)	101.5
CN(C)CCOCc1nnc2n1CCN(Cc1cccs1)CC2.O=C(O)C(F)(F)F.O=C(O)C(F)(F)F	101.6
